Screens deposited in PubChem by several laboratories.
An excerpt weighted towards active compounds, which were near 4% of everything screened.
Rv3671c protease = Rv3671c serine protease inhibitors, primary screen, biochemical, fluorescence polarization, M. tuberculosis H37Rv; P9WHR9; AID 2606, 2010; 320,000 compounds, 0.048% hits; inhibition, % at 5.96 µM; in the data active means inhibition above about 38%;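 further: extracellular domain of Rv3671c used as enzyme; 0% = enzyme with DMSO and 100% = no enzyme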
GDH-TPI inh = GDH-TPI coupling enzyme inhibitors, primary screen, artefact control for M. tuberculosis FBA inhibitor project, biochemical, absorbance, full deck. GDH-TPI coupled enzyme counterscreen, NADH absorbance. 360,000 compounds, 1.2% hits. inhibition, % at 4.8 µM. AID 588335, 2011; in the data active means inhibition above about 30%;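 further: 0% = DMSO wells and 100% = wells lacking the enzyme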
RecA splice inh = Mtb RecA intein splicing inhibitors, primary screen, biochemical, fluorescence, HTS; cell-free RecA intein splicing; inhibition, % (concentration not given with the values); 290,000 compounds, 0.75% hits; AID 2221, 2009; in the data active means inhibition above about 30%;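 further: 0% = vehicle wells and 100% = reference inhibitor control wells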
Target sequence (P9WHJ3 whole entry, looked up, canonical isoform): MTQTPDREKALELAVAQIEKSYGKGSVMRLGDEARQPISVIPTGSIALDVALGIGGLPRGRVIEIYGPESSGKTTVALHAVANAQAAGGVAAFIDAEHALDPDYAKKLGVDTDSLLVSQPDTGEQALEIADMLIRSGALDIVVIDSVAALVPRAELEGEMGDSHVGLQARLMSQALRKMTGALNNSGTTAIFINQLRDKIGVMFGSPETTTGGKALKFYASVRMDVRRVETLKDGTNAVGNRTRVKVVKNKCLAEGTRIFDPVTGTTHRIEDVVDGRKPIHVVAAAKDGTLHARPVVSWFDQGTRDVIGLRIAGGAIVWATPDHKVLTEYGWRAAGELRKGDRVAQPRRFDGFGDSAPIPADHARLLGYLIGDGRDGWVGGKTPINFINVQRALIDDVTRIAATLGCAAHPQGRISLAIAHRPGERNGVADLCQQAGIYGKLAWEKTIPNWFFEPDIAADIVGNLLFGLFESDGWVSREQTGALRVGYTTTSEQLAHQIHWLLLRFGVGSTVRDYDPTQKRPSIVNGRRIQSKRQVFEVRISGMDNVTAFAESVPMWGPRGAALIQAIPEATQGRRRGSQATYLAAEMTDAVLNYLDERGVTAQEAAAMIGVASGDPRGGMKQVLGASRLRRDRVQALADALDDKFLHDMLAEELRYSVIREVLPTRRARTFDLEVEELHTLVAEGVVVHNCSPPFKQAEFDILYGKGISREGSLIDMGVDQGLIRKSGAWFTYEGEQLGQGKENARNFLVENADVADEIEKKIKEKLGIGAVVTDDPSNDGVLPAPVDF
Mtb FBA inh = Mtb FBA enzyme inhibitors, primary screen, biochemical, fluorescence, strain H37Rv. Fructose-bisphosphate aldolase (Mycobacterium tuberculosis (strain ATCC 25618 / H37Rv)), …. purified M. tuberculosis FBA, fluorescence read-out. inhibition, % at 1 µM. 360,000 compounds, 2.3% hits. AID 588726, 2011; in the data active means inhibition above about 27%;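 further: 0% = vehicle and 100% = reference inhibitor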
Mtb UGM inh = M. tuberculosis UGM enzyme inhibitors, primary screen, biochemical, fluorescence polarization, single point; UDP-galactopyranose mutase (Mycobacterium tuberculosis (strain ATCC 25618 / H37Rv)), …; purified UGM, fluorescence polarization probe displacement; inhibition, % at 10 µM; 320,000 compounds, 0.06% hits; AID 504406, 2011; in the data active means inhibition above about 10%, passing the limit was not always enough
Mtb betalactam = beta-lactam sensitization of Mtb H37Rv, H37Rv; 330,000 compounds, 0.27% hits; AID 434955, 2010; M. tuberculosis H37Rv growth with meropenem, percent inhibition; inhibition, % at 25 µM; call rule not given here;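 further: growth measured after seven days incubation then overnight dye step; 0% = bacteria only wells and 100% = bacteria with antibiotic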
An asterisk follows results filed as active; nt = no result shown; + = active, no number.

SMILES	Rv3671c protease	GDH-TPI inh	RecA splice inh	Mtb FBA inh	Mtb UGM inh	Mtb betalactam
CCOC(CCn1ccc(O)c(Cc2ccc(Cl)cc2)c1=O)OCC	-1.2	11.0	1.3	-1.7	-1.6	8.1
O=[N+]([O-])c1ccc(N2CCOCC2)c([N+](=O)[O-])c1	nt	22.8	nt	-5.2	nt	nt
CCC1CCCCN1C(=O)c1cc2c(=O)n3cccc(C)c3nc2s1 (stereo unspecified)	4.1	6.7	nt	15.9	0.1	2.8
COc1ccc(COc2cc(-c3cccc(OC)c3)nc3ccc(NC(C)=O)cc23)cc1	-135.4	10.3	-3.3	136.0*	-0.9	-2.5
Cn1c(=O)c2c(nc(N/N=C/c3cccs3)n2C)n(C)c1=O	-4.6	25.3	-2.5	-6.0	1.5	-13.8
COc1ccc(-c2ccnc3nc(Sc4ncc(C(F)(F)F)cc4Cl)nn23)cc1	-18.2	13.7	3.2	+	1.4	-11.0
O=C(O)c1ccc2c(c1)C(=O)N(c1ccc(Cl)cn1)C2=O	6.3	4.7	-0.1	2.0	2.3	-1.9
CCCOc1ccc(/C=N/NC(=S)Nc2ccccc2[N+](=O)[O-])c(O)c1	10.2	nt	0.6	nt	1.9	2.9
CCOc1c(C(N)=O)c(-c2ccccc2)c2c(=O)[nH]c3ccccc3n12	3.3	14.3	0.9	112.2*	-0.2	0.6
COc1ccc2cc(C=NS(=O)(=O)c3ccc(C)cc3)n(C)c2c1	-6.6	35.5*	nt	0.8	1.6	14.1
O=C(O)c1sc2cc(C(F)(F)F)cnc2c1-c1ccccn1	11.3	11.7	0.7	146.2*	0.7	2.1
N=c1c(C(=O)NC2CCCC2)cc2c(=O)n3ccccc3nc2n1Cc1ccccc1	-3.7	0.4	-463.1	146.0*	0.4	-2.9
COc1ccc2[nH]c(C(=O)NCc3ccccc3)c(C)c2c1	-7.0	2.9	0.3	40.1*	1.5	-1.1
COCc1c(C(=O)N/N=C/c2c[nH]c3ccccc23)nnn1-c1nonc1N	1.2	43.6*	-0.8	1.9	2.2	-8.6
c1ccc2nc(-c3ccc(N4CCOCC4)cc3)ccc2c1	-0.9	33.0*	-7.6	12.7	-0.6	9.5
CC(C)(C)c1ccc(C(=O)n2cnc3ccccc32)cc1	2.6	15.7	1.8	-2.2	-1.7	1.4
CC1(C(=O)Nc2ccc(Cl)c(Cl)c2)CCN1C(=O)C1CCCCC1 (stereo unspecified)	nt	1.8	nt	-1.0	nt	nt
Cc1ccsc1C(=O)N1CCC1(C)C(=O)NCCC#N (stereo unspecified)	nt	4.6	nt	-3.2	nt	nt
CC1CCN(C(=O)c2cc(Cl)nc3ccccc23)CC1	2.1	-0.7	-5.5	2.1	1.5	-5.9
Cc1c(CC(=O)NC(C)C)c(=O)oc2cc3c(cc12)CCC(C)(C)O3	-5.7	22.4	1.3	+	-1.0	-0.5
O=C(O)c1cccc(N2C(=O)c3ccc(Oc4ccc(Cl)cc4)cc3C2=O)c1	-6.9	-2.6	5.7	3.0	-2.8	-0.7
COc1ccc(-c2coc3cc(OC)ccc3c2=O)cc1	nt	16.7	nt	6.5	nt	nt
COc1cccc(-c2cc(C(=O)N3CCCCC3C)no2)c1 (stereo unspecified)	1.6	-9.2	-7.6	-1.0	-2.8	68.0
Cc1cc(C2C(C#N)=C(N)SC(N)=C2C#N)c(C)s1	-13.8	10.6	0.5	5.2	0.4	-6.8
Cc1c(CC(=O)N[C@H](C(=O)O)C(C)C)c(=O)oc2cc3c(cc12)CCC(C)(C)O3	nt	22.8	1.5	153.0*	0.1	-2.0
SMILES	Rv3671c protease	GDH-TPI inh	RecA splice inh	Mtb FBA inh	Mtb UGM inh	Mtb betalactam
O=C(NCCN1CCN(Cc2ccccc2)CC1)c1ccc(CS(=O)(=O)c2c(Cl)cccc2Cl)o1	nt	-0.9	nt	-1.2	nt	nt
CCCCNC(=O)Cn1nc(Cc2ccncc2)c2ccccc2c1=O	-13.8	0.4	4.0	0.8	-3.2	-4.2
COc1ccc2[nH]c(C(=O)Nc3ccc(C)c(F)c3)cc2c1	-4.9	6.4	1.8	3.7	0.5	3.4
CC(C)CNC(=S)N(CCN(C)C)Cc1cc2cc3c(cc2[nH]c1=O)OCO3	-4.0	25.1	2.0	10.6	-0.7	-6.3
CC1=CN2C(=NC(=O)CC2(C)C(=O)N(CC(=O)NC2CCCC2)Cc2ccccc2)C=C1 (stereo unspecified)	-3.2	-2.3	-2.6	124.0*	-2.3	-5.4
COc1ccc(-c2nc3cnccn3c2NCc2ccccc2)cc1SC1CCCCC1	-3.5	-7.7	-121.1	20.2	-1.7	57.5
CCOc1ccc(-n2c(N)c(C(=O)NCc3ccco3)c3nc4ccccc4nc32)cc1	-8.2	18.1	-26.1	52.2*	4.0	17.3
COC(=O)c1nc(-c2ccccc2)oc1N(C)C	-3.2	18.7	-1.6	172.9*	-0.3	-4.3
CCn1c(SCC(=O)c2ccc(NS(=O)(=O)c3ccccc3)cc2)nnc1-c1cccs1	-7.3	34.4*	9.2	7.6	-1.9	1.7
CC(=O)C1=CCC(c2cccs2)N(S(=O)(=O)c2ccc(C)cc2)C1 (stereo unspecified)	nt	nt	nt	0.9	nt	nt
Nc1c(C(=O)NCCN2CCOCC2)c2nc3ccccc3nc2n1-c1ccccc1	-11.0	27.5	-497.9	148.7*	2.9	-0.5
CCN1CCN(CCCNC(=O)c2cc3cc4ccc(OC)cc4nc3o2)CC1	-3.0	25.2	-2.9	+	-1.0	1.2
COc1cccc(Nc2nc3cc(C)ccc3cc2C)c1	nt	3.6	nt	-1.2	nt	nt
Cc1cccc(N2CN=c3s/c(=C\c4ccccn4)c(=O)n3C2)c1	-2.8	64.1*	-2.8	-1.2	-3.7	0.7
C/C(CC(=O)N1CCN(C=O)CC1)=N\NC(=O)c1ccc(Cl)cc1	-11.3	6.1	3.0	1.8	0.5	4.6
CCC(N=c1cc(-c2ccc(OC)cc2)oc2ccc(C)cc12)C(=O)O (stereo unspecified)	6.5	31.1*	-0.4	+	-1.6	7.6
COC(=O)c1cc(CSc2nc3ccccc3c(=O)n2C)oc1C	-0.3	1.5	3.1	-2.7	0.3	3.0
CCOC(=O)C1=CCN(S(=O)(=O)c2ccccc2C)C1c1ccc(Cl)cc1 (stereo unspecified)	nt	nt	nt	2.9	nt	nt
O=C(N=Nc1c(O)[nH]c2ccccc12)c1ccccc1NS(=O)(=O)c1cccs1	-0.9	33.6*	-0.3	-3.5	2.1	8.6
CCCCCC(=O)c1ccc(O)cc1O	1.9	23.2	-0.2	1.0	0.3	90.7
CC(C)OC(=O)N(C)C[C@@H]1OCc2ccccc2-c2c(n(C)c3ccccc23)C(=O)N([C@@H](C)CO)C[C@H]1C	nt	2.1	nt	3.6	nt	nt
COc1ccc(N=Nc2c(N)nn(C)c2N)cc1	nt	60.1*	nt	-5.4	nt	nt
